The text below walks through data of PubChem BioAssay (NCATS).

Results filed as inconclusive are left out. A number with no mark means an inactive call. Activity calls are given as the source filed them. The call rests on the fitted dose curve; in most records, active means well fitted cell-killing curve with a large enough effect; inconclusive means small, poorly fitted or top-dose-only effect, or effect the other way; inactive means no such curve, though single readings can be large or run the other way.
Potency means the concentration at half of the fitted maximal effect.

This experiment is described as follows: Viability qHTS for spleen associated tyrosine kinase inhibitor (SYKi) drug resistant MV4-11 cells (AID 1963824). Further: nearly all actives have a fitted effect of over 35% in size. The settings on record: SYKi-resistant MV4-11 viability, CellTiter-Glo, 72 h; series mostly up to 45 µM; viability, % of control: at the top concentration. A digest of the protocol:
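CellTiter-Glo luminescence, read 10 min after reagent addition, reports viability after a 72 hr compound exposure. Cells are an MV4-11 line made resistant to SYK inhibition, seeded at 500 per well onto compound-containing plates.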
(qHTS replaces the single test concentration by a dilution series.)
With `COc1cc(O)cc(O[C@@H]2O[C@H](CO)[C@@H](O[C@@H]3OC[C@](O)(CO)[C@H]3O)[C@H](O)[C@H]2O)c1OC`, the “viability, % of control” value was 78.9% [at 17.3 µM].
In the case of `OC[C@@]1(O)CO[C@H](OC[C@H]2O[C@@H](OC(CCCCc3ccc(O)cc3)CCc3ccc(O)cc3)[C@H](O)[C@@H](O)[C@@H]2O)[C@@H]1O` (stereo partly specified), the “viability, % of control” value was 96.1% [at 17.3 µM].
The same measure, in the same setting: then `O=C(/C=C/c1ccc(O)cc1)OC[C@H]1O[C@@H](OC(=O)/C=C/c2ccccc2)[C@H](O)[C@@H](O)[C@@H]1O`, with 87.9% [at 17.3 µM].
Turning to `C=C1CC2OC(=O)C(COC)C2C(OC(=O)/C(C)=C\C)CC2(C)OC1=CC2=O` (stereo unspecified), the Potency is 0.805 µM (active).
For `CCCCC1CCN(CCCN2C(=O)CCc3ccccc32)CC1`, the Potency is 2.59 µM (active).
Consider `CC1OC(OC2C(CO)OC(OCC3OC(OC(=O)C45CCC(C)(C)CC4C4=CCC6C7(C)CCC(OC8OC(CO)C(O)C(OC9OC(CO)C(O)C(O)C9O)C8O)C(C)(C)C7CCC6(C)C4(C)CC5)C(O)C(O)C3O)C(O)C2O)C(O)C(O)C1OC1OC(CO)C(O)C(O)C1O` (stereo unspecified), for which the viability, % of control was 88.5% [at 9.25 µM].
In the case of `O=S(=O)(c1cccc2c(Cl)cccc12)N1CCCNCC1`, the Potency was 20.6 µM (active).
On to `Cc1nc2cc(C(=O)NCc3ccccn3)nn2c(C)c1Cc1cccc(Cl)c1`, for which the Potency is 20.6 µM (active).
`COc1cc(Br)c(S(=O)(=O)Nc2ccc(Cl)c(O[C@@H]3CCN(C)C3)c2)cc1OC`: the Potency was 6.51 µM (active).
As for `CC(c1c[nH]c2ccccc12)C(O)C(=O)O` (stereo unspecified), the “viability, % of control” value is 74.5%.
`CC(=O)OCC1=C[C@@H]2OC(=O)C3=CO[C@@H](O[C@@H]4O[C@H](CO)[C@@H](O)[C@H](O)[C@H]4O)[C@H]1[C@@H]32`: the “viability, % of control” value is 74.7% [at 17.3 µM].
On to `CCC(C)C(=O)OC1CC(O)C23C4OCC5(C(O)CC2C1(C)C(O)O4)C3C(=O)C(O)C1(C)C(O)(c2ccoc2)CC2OC251` (stereo unspecified), for which the Potency is 0.432 µM (active).
On to `C/C(=N\NC(=S)N1CCC1)c1ccccn1`, for which the Potency was 0.0074 µM (active).
The same measure, in the same setting: with `CSCC[C@H](NC(=O)[C@H](CO)NC(=O)[C@H](CCC(=O)O)NC(C)=O)C(=O)N[C@H](C=O)CC(=O)O` the figure was 1.5 µM (active).
For the molecule `COc1ccc(/C=C/C(N)=O)cc1OC`, the “viability, % of control” value is 99.6%.
Regarding `C=C1CCC2C(C)(C(=O)O)CCCC2(C)C1CCC(C)CC(=O)O` (stereo unspecified), the Potency is 4.53 µM (active).
Turning to `COc1c2c(c(C)c3c1C(=O)OC3)O[C@@]1(C)C[C@@H](O)[C@]34O[C@](OC)(CC[C@]3(C)[C@H]1C2)OC4(C)C`, the “viability, % of control” value was 72.9% [at 17.3 µM].
Take `CC1(C)CC[C@]2(C(=O)O[C@@H]3O[C@H](CO)[C@@H](O)[C@H](O)[C@H]3O)CC[C@]3(C)C(=CCC4[C@@]5(C)C[C@@H](O)[C@H](O)[C@](C)(C=O)C5CC[C@]43C)[C@@H]2[C@@H]1O` (stereo partly specified): the “viability, % of control” value was 98.3% [at 17.3 µM].
`CCC(=O)O[C@]1(C(=O)CCl)[C@@H](C)C[C@H]2[C@@H]3C[C@H](F)C4=CC(=O)C=C[C@]4(C)[C@@]3(F)[C@@H](O)C[C@@]21C`: the Potency is 18.4 µM (active).
Take `OC(CNCCc1c[nH]c2ccccc12)Cn1c2ccccc2c2ccccc21` (stereo unspecified): the Potency is 5.17 µM (active).
Take `CC(C)=C/C=C\[C@H](C)[C@H]1CC[C@]2(C)C[C@@H]3C(C)=CC(=O)C3/C(CO)=C\C[C@@H]12` (stereo partly specified): the Potency is 14.3 µM (active).
For `COc1c2c(c(C)c3c1C(=O)OC3)OC1(C)CC(O)C34OC(OC)(OC3(C)C)C(O)CC4(C)C1C2` (stereo unspecified), the “viability, % of control” value was 90.7% [at 17.3 µM].
Still for that read-out and setting: with `COC1OC(OC)C(O)(CCC2(C)C(C)CCC3(C)C2CC(O)C(O)C32CO2)C1O` (stereo unspecified) the figure was 95.5% [at 17.3 µM].
For `CC(Oc1ccc2[nH]nc(/C=C/c3cnn(CCO)c3)c2c1)c1c(Cl)cncc1Cl` (stereo unspecified), the Potency was 0.0116 µM (active).
As for `COc1c(C)c2c(c(O)c1C/C=C(\C)CC/C=C(\C)CCC(=O)O)C(=O)OC2`, the “viability, % of control” value is 87.3%.
For the molecule `CCC(C)C(=O)O[C@H]1CCC=C2C=C[C@H](C)[C@H](CC[C@@H](O)C[C@@H](O)CC(=O)O)[C@H]21` (stereo partly specified), the Potency is 10 µM (active).
For `O=C(/C=C/c1ccc(O)c(O)c1)O[C@@H]1[C@@H](O)[C@H](OC2CCCCC2O)O[C@H](CO)[C@H]1O` (stereo partly specified), the “viability, % of control” value is 104% [at 17.3 µM].
In the case of `Cc1nc(C)c(CN2CCN(C(c3ccc(F)cc3)c3ccc(F)cc3)CC2)nc1C`, the Potency is 14.8 µM (active).
As for `CC1(C)CC[C@]23CO[C@@]4(CCC5[C@@]6(C)CC[C@H](O[C@@H]7OC[C@H](O[C@@H]8O[C@H](CO)[C@@H](O)[C@H](O)[C@H]8O[C@@H]8OC[C@@H](O)[C@H](O)[C@H]8O)[C@H](O)[C@H]7O)[C@@](C)(CO)C6CC[C@@]5(C)[C@]4(C)CC2=O)[C@@H]3C1` (stereo partly specified), the Potency was 4.91 µM (active).
Regarding `O=C(/C=C/c1ccccc1)O[C@@H]1[C@@H](CO)O[C@@](CO)(O[C@H]2O[C@H](CO)[C@@H](O)[C@H](O)[C@H]2O)[C@H]1O`, the “viability, % of control” value is 99.7% [at 17.3 µM].
Regarding `COc1cc(O)c2c(=O)c(O)c(-c3ccc(O)c(O)c3)oc2c1`, the Potency is 8.2 µM (active).
